# PubChem BioAssay (NCATS)
# Inconclusive results are not listed. Where a call stands in place of a potency, no number is given. Activity calls are given as the source filed them. Unless noted, the call rests on the fitted dose curve; in most records, active means well fitted curve in the direction sought with a large enough effect; inconclusive means small, poorly fitted or top-dose-only effect, or another doubt; inactive means no such curve, though single readings can be large; an effect the other way counts as inactive or inconclusive.
# Assays:
# [1] = target: Catechol O-methyltransferase (Homo sapiens) (UniProt P21964); test: Confirmatory Screen for Target Class Profiling of Small Molecule Inhibitors of Methyltransferases (AID 1745852; calls by dose curve; further: potency means the concentration at half of the fitted maximal effect); settings: MTase-Glo luminescence, SAH detection, recombinant enzyme; measured here: COMT max response; stronger effect = lower value
# [2] = target: Guanidinoacetate N-methyltransferase (Homo sapiens) (UniProt Q14353); test: as above; settings: MTase-Glo luminescence, SAH detection, recombinant enzyme; activity change, negative = inhibition: at 57.3 µM (top of the series)
# [3] = target: Nicotinamide N-methyltransferase (Homo sapiens) (UniProt P40261); test: as above; settings: MTase-Glo luminescence, SAH detection, recombinant enzyme; measured here: NNMT max response; stronger effect = lower value
# [4] = target: Phenylethanolamine N-methyltransferase (Homo sapiens) (UniProt P11086); test: as above; settings: MTase-Glo luminescence, SAH detection, recombinant enzyme; measured here: PNMT max response; stronger effect = lower value
# [5] = target: Glutathione peroxidase 1 (Homo sapiens) (UniProt P07203); test: Primary qHTS Assay for Inhibitors of Recombinant Selenoprotein Glutathione Peroxidase 1 (GPX1) (AID 1845191); settings: recombinant GPX1, GR-coupled NADPH fluorescence, 15 min; series mostly up to 48.8 µM; further: nearly all actives have a fitted effect of over 65% in size
# Procedure, shortened: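 NADPH consumption tracked by fluorescence at 340/450 nm between t=0 and t=15 min, room temperature. Final mix: 10 nM GPX1, 100 nM glutathione reductase, 1 mM GSH, 0.5 mM NADPH, 0.5 mM cumene hydroperoxide, 0.01% BSA; 30 min compound–enzyme preincubation.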
# [6] = target: Phospholipid hydroperoxide glutathione peroxidase GPX4 (Homo sapiens) (UniProt P36969); test: Primary qHTS Assay for Inhibitors of Recombinant Selenoprotein Glutathione Peroxidase 4 (GPX4) (AID 1845192); settings: recombinant GPX4, GR-coupled NADPH fluorescence, 15 min; series mostly up to 50 µM; further: nearly all actives have a fitted effect of over 65% in size
# Procedure, shortened: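 NADPH consumption followed by fluorescence at 340/450 nm, t=0 and after 15 min at room temperature. Reaction started with cumene hydroperoxide (0.5 mM final) after 30 min compound–GPX4 preincubation; final 200 nM GPX4, 100 nM GR, 1 mM GSH, 0.5 mM NADPH.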
# [7] = target: Luciferin 4-monooxygenase (Photinus pyralis) (UniProt P08659); test: Primary firefly luciferase (FLuc) qHTS assay for identification of artifact compounds. (AID 1845220); settings: purified firefly luciferase, luminescence, 5 min; series mostly up to 54.1 µM; further: nearly all actives have a fitted effect of over 60% in size
# Procedure, shortened: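 Compounds sat 15 min at room temperature with 10 uM luciferin and 10 uM ATP (pH 7.6 Tris acetate). Firefly luciferase (10 nM final) was then added, and luminescence was read 5 min later. Data normalized to no-enzyme and DMSO controls were Hill-fitted.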
# [8] = test system: Nanoluciferase (engineered Oplophorus gracilirostris luciferase); test: Primary Nanoluciferase (NLuc) qHTS assay for identification of artifact compounds. (AID 1845222); settings: NLuc-conditioned medium, Nano-Glo luminescence, 5 min; series mostly up to 54.1 µM
# Procedure, shortened: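 Luminescence from secreted NLuc (filtered, 1:55-diluted S16 cell medium) read 5 min after Nano-Glo substrate; compounds preincubated 15 min, RT. Hill fits of inhibition normalized to DMSO and no-enzyme.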
# [9] = Primary redox qHTS assay for identification of artifact compounds. (AID 1845223); settings: Amplex Red/HRP redox cycling with DTT, fluorescence; series mostly up to 53.8 µM
# Procedure, shortened: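 Redox-cycling detection via DTT (250 uM final) oxidation coupled to Amplex Red (25 uM)/HRP (250 mU/mL) in HBSS. 15 min preincubation plus 30 min after DTT, room temperature. Ex/Em 525/598 nm; 4-parameter Hill fit against DMSO and 10 uM DA3003.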
# [10] = Quantitative High-Throughput drug screen in 47 multiple myeloma cell lines against the NCATS MIPE library collection: FR4_PLB cell viability assay (AID 1918924; further: nearly all actives have a fitted effect of over 35% in size; further: potency means the concentration at half of the fitted maximal effect); settings: FR4_PLB myeloma cells viability, CellTiter-Glo ATP, 48 h; series mostly up to 45.8 µM
# Procedure, shortened: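 Myeloma cells (500 per well) were exposed to MIPE 4.0 compounds by pin transfer and incubated 48 hours at 37C, 5% CO2. Viability was read as ATP by CellTiter-Glo luminescence, normalised to DMSO (100%) and media-only (0%) wells.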
# [11] = Quantitative High-Throughput drug screen in 47 multiple myeloma cell lines against the NCATS MIPE library collection: Delta47_JCRB cell viability assay (AID 1918925; further: nearly all actives have a fitted effect of over 45% in size; further: potency means the concentration at half of the fitted maximal effect); settings: Delta47 myeloma viability, CellTiter-Glo ATP, 48 h; series mostly up to 45.8 µM
# Procedure, shortened: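 Luminescent ATP measurement with CellTiter-Glo gives viability, scaled between DMSO-only wells (100%) and media-only wells (0%). Cells, 500 per well, faced library compounds for 48 hours at 37C.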
# [12] = Primary fluorescence-based thiol-reactive (MSTI) qHTS assay for identification of artifact compounds. (AID 1845221); settings: MSTI thiol-reactivity probe, 1 h; series mostly up to 53.8 µM;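 further: thiol-reactive compounds lower the probe fluorescence signal; nearly all actives have a fitted effect of over 65% in size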
# Procedure, shortened: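 Probe: MSTI 4 uM, PBS pH 7.4, 2% DMSO. Incubation 1 h, RT, light-protected. Readout fluorescence 525/598 nm.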
# [13] = Viability counterscreen for agonist of constitutive androstane receptor (CAR) against the NCATS DSHEA and TCM libraries (AID 1794838); settings: HepG2 cell viability counterscreen, CAR agonist assay, co-treated with 0.75 µM CAR antagonist; series mostly up to 40 µM;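 further: HepG2 cells with CYP2B6 reporter and hCAR plus 0.75 µM PK11195 antagonist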
# Procedure, shortened: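 Viability by CellTiter-Fluor fluorescence, 405/540 nm, after 1 h at 37C. HepG2-CYP2B6-hCAR cells were exposed 24 h to test substances in presence of 0.75 uM PK11195 (final).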
# [14] = HepG2 viability counterscreen (readout 2: ATP content) against the NCATS DSHEA and TCM libraries (AID 1794840); settings: ATP content luminescence; series mostly up to 27.3 µM
# Procedure, shortened: (§1)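 1,000 HepG2 cells/well, 4 h attach; compounds ~24 h, 37C/5% CO2. Readout 1: GF-AFC 25 uM final, 30 min, fluorescence 380/510 nm. Readout 2: CellTiter-Glo, 30 min RT, luminescence.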
# [15] = HepG2 viability counterscreen (readout 1: protease activity) against the NCATS DSHEA and TCM libraries (AID 1794841); settings: qHTS concentration series; series mostly up to 27.3 µM;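 further: cells exposed to compounds for about 24 h before the protease read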
# Procedure, shortened: as §1
# [16] = NCATS anti-infectives library activity on HEK293 viability as a counter-qHTS vs the C. elegans viability qHTS (AID 1745854); settings: HEK293 viability counter-screen; series mostly up to 41.8 µM;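 further: HEK293 cells exposed to compounds for 24 hr before the viability read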
# Procedure, shortened: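 Counter-screen for cytotoxicity: HEK293, 24 hr, 37C, compounds up to 41.7 uM final (a dilution series, 1:5). Readout CellTiter-Glo luminescence, 10 min RT. Digitonin control, 83.3 uM final.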
# [17] = NCATS anti-infectives library activity on the primary C. elegans qHTS viability assay (AID 1745855; calls by dose curve; further: potency means the concentration at half of the fitted maximal effect); settings: C. elegans worm area imaging, day 7; series mostly up to 41.8 µM
# Procedure, shortened: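 GFP read-out by 488 nm laser cytometry at day 0, 3 and 7, gated on object perimeter, area and peak intensity, scored viability of PE254-GFP-FLuc worms exposed to compound in S medium with bacterial capsules at 21 °C.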
# Chain of Glutathione peroxidase 1 (Homo sapiens) (P07203 whole entry, looked up): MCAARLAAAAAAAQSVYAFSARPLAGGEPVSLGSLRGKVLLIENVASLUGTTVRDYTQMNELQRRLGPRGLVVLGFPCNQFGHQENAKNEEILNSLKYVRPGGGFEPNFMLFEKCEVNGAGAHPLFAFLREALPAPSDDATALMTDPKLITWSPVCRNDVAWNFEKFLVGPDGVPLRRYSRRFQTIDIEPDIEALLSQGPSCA
# Chain of Catechol O-methyltransferase (Homo sapiens) (P21964 whole entry, looked up): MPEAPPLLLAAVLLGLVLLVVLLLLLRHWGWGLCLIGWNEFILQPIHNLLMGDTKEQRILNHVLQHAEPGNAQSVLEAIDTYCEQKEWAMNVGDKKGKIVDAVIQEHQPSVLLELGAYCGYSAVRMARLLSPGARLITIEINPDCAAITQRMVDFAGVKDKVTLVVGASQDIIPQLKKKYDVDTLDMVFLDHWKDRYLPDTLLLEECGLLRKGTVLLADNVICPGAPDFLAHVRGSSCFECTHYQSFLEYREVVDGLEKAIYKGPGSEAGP
# Chain of Phospholipid hydroperoxide glutathione peroxidase GPX4 (Homo sapiens) (P36969 whole entry, looked up): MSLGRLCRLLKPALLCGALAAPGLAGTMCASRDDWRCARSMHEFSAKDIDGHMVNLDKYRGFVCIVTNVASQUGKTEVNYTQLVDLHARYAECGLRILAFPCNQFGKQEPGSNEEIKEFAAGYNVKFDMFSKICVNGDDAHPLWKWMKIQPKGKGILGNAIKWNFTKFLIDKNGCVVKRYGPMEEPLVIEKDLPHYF
# Chain of Nicotinamide N-methyltransferase (Homo sapiens) (P40261 whole entry, looked up): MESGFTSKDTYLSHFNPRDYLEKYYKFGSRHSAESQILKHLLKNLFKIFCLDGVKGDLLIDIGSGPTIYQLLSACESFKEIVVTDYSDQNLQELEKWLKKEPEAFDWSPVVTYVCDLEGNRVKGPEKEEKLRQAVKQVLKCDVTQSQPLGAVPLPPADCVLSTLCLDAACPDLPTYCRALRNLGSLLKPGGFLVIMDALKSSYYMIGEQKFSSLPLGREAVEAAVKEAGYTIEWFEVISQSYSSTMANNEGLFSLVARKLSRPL
# Chain of Phenylethanolamine N-methyltransferase (Homo sapiens) (P11086 whole entry, looked up): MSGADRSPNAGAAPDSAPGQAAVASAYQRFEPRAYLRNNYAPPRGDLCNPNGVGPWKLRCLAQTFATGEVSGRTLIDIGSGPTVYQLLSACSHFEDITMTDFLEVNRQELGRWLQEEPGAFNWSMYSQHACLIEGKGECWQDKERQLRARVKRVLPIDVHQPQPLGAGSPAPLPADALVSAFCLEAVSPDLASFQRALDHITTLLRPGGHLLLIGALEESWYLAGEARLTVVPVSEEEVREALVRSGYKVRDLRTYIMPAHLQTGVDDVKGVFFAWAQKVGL
compound,measurement,setting,value
CN1CCc2c(n(Cc3ccc(C(=O)NO)cc3)c3ccccc23)C1,activity,[1],0%
same,"activity change, negative = inhibition",[2],0.311%
same,activity,[3],-0.568%
same,activity,[4],4.88%
same,Potency,[5],inactive
same,Potency,[6],inactive
same,Potency,[7],inactive
same,Potency,[8],inactive
same,outcome,[9],inactive
same,Potency,[10],16.6 µM (active)
same,Potency,[11],20.9 µM (active)
Nc1ncnc2c1c(-c1cccc(OCc3ccccc3)c1)cn2C1CC(CN2CCC2)C1 (stereo not given),activity,[1],-26%
same,Potency,[2],30.4 µM (active)
same,activity,[3],-29.1%
same,activity,[4],-91.7%
same,Potency,[5],inactive
same,Potency,[6],inactive
same,Potency,[7],inactive
same,Potency,[12],inactive
same,Potency,[8],inactive
same,Potency,[10],16.6 µM (active)
same,Potency,[11],0.372 µM (active)
O=c1cc(-c2ccc(O)c(O)c2)oc2cc(O)cc(O)c12,Potency,[13],inactive
same,outcome,[14],inactive
same,outcome,[15],inactive
same,Potency,[5],inactive
same,Potency,[10],inactive
Fc1ccc(CNc2ncnc3ccc(F)cc23)cc1,outcome,[16],inactive
same,Potency,[6],inactive
same,Potency,[7],inactive
same,Potency,[12],inactive
same,Potency,[8],inactive
same,outcome,[9],inactive
same,Potency,[11],7.43 µM (active)
Nc1ncnc2c1ncn2[C@@H]1O[C@H](CO)[C@@H](O)[C@@H]1O,outcome,[16],inactive
same,Potency,[5],inactive
same,Potency,[6],inactive
CC(=O)Nc1cccc(-n2c(=O)n(C3CC3)c(=O)c3c(Nc4ccc(I)cc4F)n(C)c(=O)c(C)c32)c1,Potency,[17],2.3 µM (active)
same,Potency,[5],inactive
same,Potency,[6],inactive
same,Potency,[7],inactive
same,Potency,[12],inactive
same,Potency,[8],inactive
same,outcome,[9],inactive
same,Potency,[10],0.743 µM (active)
CC(C)[C@H](O)C(=O)N[C@@H](C)C(=O)N[C@@H]1C(=O)N(C)CCc2ccccc21,outcome,[16],inactive
same,Potency,[6],inactive
same,Potency,[10],inactive
COc1ccc(-c2nc3ccc(C4=NNC(=O)CC4C)cc3[nH]2)cc1 (stereo not given),outcome,[16],inactive
same,Potency,[5],inactive
same,Potency,[12],inactive
same,Potency,[8],inactive
same,outcome,[9],inactive
same,Potency,[10],inactive
Cc1ccc2c(c1)c1c(n2CCc2ccc(C)nc2)CCN(C)C1,activity,[1],-6.68%
same,"activity change, negative = inhibition",[2],-3.88%
same,activity,[3],-13.3%
same,activity,[4],-2.48%
same,Potency,[5],inactive
same,Potency,[6],inactive
same,Potency,[12],inactive
same,Potency,[8],inactive
same,Potency,[11],inactive
Cc1ccc2c(=O)c3cccc(CC(=O)O)c3oc2c1C,outcome,[16],inactive
same,Potency,[5],inactive
same,Potency,[6],inactive
Cc1cn([C@@H]2C[C@@H](O)[C@H](CO)O2)c(=O)[nH]c1=O,outcome,[16],inactive
same,Potency,[6],inactive
same,Potency,[10],inactive
same,Potency,[11],inactive
NS(=O)(=O)c1ccc(Nc2nc(OCC3CCCCC3)c3[nH]cnc3n2)cc1,activity,[1],-14.9%
same,"activity change, negative = inhibition",[2],-2.65%
same,activity,[3],-73.9%
same,activity,[4],-14.7%
same,Potency,[5],inactive
same,Potency,[7],inactive
same,Potency,[12],inactive
same,Potency,[8],inactive
same,outcome,[9],inactive
same,Potency,[11],16.6 µM (active)
CC(C)CNc1ccnc(NCc2csc(-c3ccccc3)n2)n1,activity,[1],-9.21%
same,"activity change, negative = inhibition",[2],-8.39%
same,activity,[3],-34.7%
same,activity,[4],-20.3%
same,Potency,[5],inactive
same,Potency,[6],inactive
same,Potency,[12],inactive
same,Potency,[8],inactive
same,outcome,[9],inactive
same,Potency,[10],16.6 µM (active)
same,Potency,[11],2.35 µM (active)
Cc1ccccc1-n1c(Cn2nc(-c3cccc(O)c3)c3c(N)ncnc32)nc2cccc(C)c2c1=O,activity,[1],-10.8%
same,"activity change, negative = inhibition",[2],0%
same,activity,[3],-28.8%
same,activity,[4],1.94%
same,Potency,[6],inactive
same,Potency,[12],inactive
same,Potency,[8],inactive
same,outcome,[9],inactive
same,Potency,[10],8.33 µM (active)
same,Potency,[11],2.96 µM (active)
COc1ccc2ccc(=O)oc2c1CC=C(C)C,outcome,[16],inactive
Nc1[nH]nc2nnc(-c3c(-c4ccccc4)nn4ccccc34)cc12,activity,[1],-90.6%
same,Potency,[2],19.2 µM (active)
same,activity,[3],-76.8%
same,activity,[4],-92.5%
same,Potency,[5],inactive
same,Potency,[6],inactive
same,Potency,[8],inactive
same,outcome,[9],inactive
same,Potency,[11],4.69 µM (active)
c1cc(OCCN2CCCCC2)cc(-c2n[nH]c3ccc(-c4ncn[nH]4)cc23)c1,activity,[1],-3.59%
same,"activity change, negative = inhibition",[2],2.7%
same,activity,[3],-12.9%
same,activity,[4],-6.71%
same,Potency,[6],inactive
same,Potency,[7],inactive
same,Potency,[12],inactive
same,Potency,[8],inactive
same,outcome,[9],inactive
same,Potency,[11],13.2 µM (active)
CC1(COc2ccc3c(c2)ncn3-c2ccc3cccc(N4CCC(N)CC4)c3n2)COC1,activity,[1],-30.2%
same,Potency,[2],42.9 µM (active)
same,activity,[3],-29.9%
same,activity,[4],-30.6%
same,Potency,[5],inactive
same,Potency,[6],inactive
same,Potency,[7],inactive
same,Potency,[12],inactive
same,Potency,[8],inactive
same,Potency,[10],1.48 µM (active)
CN(C)CCN(Cc1ccc(Cl)cc1)c1ccccn1,outcome,[16],inactive
same,Potency,[10],inactive
same,Potency,[11],9.35 µM (active)
CC(C)(F)C[C@H](N[C@@H](c1ccc(-c2ccc(S(C)(=O)=O)cc2)cc1)C(F)(F)F)C(=O)NC1(C#N)CC1,outcome,[16],inactive
same,Potency,[5],inactive
same,Potency,[6],inactive
same,Potency,[11],inactive
Cc1ccc(S(=O)(=O)OCC(=O)Nc2ccc(C(=O)O)c(O)c2)cc1,outcome,[16],inactive
same,Potency,[17],12.9 µM (active)
same,Potency,[11],16.6 µM (active)
Clc1ccc(C2(c3ccc(-c4cn[nH]c4)cc3)CCNCC2)cc1,activity,[1],0.191%
same,"activity change, negative = inhibition",[2],0%
same,activity,[3],-22.3%
same,activity,[4],-4.19%
same,Potency,[5],inactive
same,Potency,[6],inactive
same,Potency,[12],inactive
same,Potency,[8],inactive
same,outcome,[9],inactive
same,Potency,[10],20.9 µM (active)
same,Potency,[11],1.32 µM (active)
O=C(O)c1nc(=O)[nH]c(=O)[nH]1,outcome,[16],inactive
same,"activity change, negative = inhibition",[6],4.26% [at 0.409 µM] (inactive)
same,Potency,[10],inactive
